Measured values taken from PubChem BioAssay (EPA / NIEHS).
“And” between values parts separate entries of the source, which are not always exact repeats. Equal entries are not always repeated. Results filed as inconclusive are left out. Some structures have more than one record in an assay (separate samples or runs), and their calls can disagree. The source made the active and inactive calls. How the source made its calls, unless noted: active means hit-call score of the fitted dose curve at least 0.9, where 1 is the maximum; inactive means score below 0.9.

Columns and labels:
[1] = ATG_TCF_b_cat_CIS: Attagene CIS-FACTORIAL HepG2 Assay for human T-Cell-Factor with beta-catenin (TCF/b-cat) (AID 2282965); details: HepG2 TCF/beta-catenin cis-reporter transcription, actives raise or lower the signal
Outline: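 In this cis-format system, transfected HepG2 cells report endogenous transcription factor activity. Readout after 24 h exposure is reporter transcript abundance from RT-PCR and capillary electrophoresis, analysed for gain or loss of signal versus DMSO.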

[2] = ATG_TAL_CIS: Attagene CIS-FACTORIAL HepG2 Assay for human TAL Basal Promoter (AID 2282966); details: HepG2 Attagene cis-factorial TAL promoter reporter; actives raise or lower the signal;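 further: background control endpoint measuring basal TAL promoter reporter mRNA not a specific factor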
Outline: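 Background-control endpoint: basal TAL promoter reporter transcripts in transiently transfected HepG2, measured 24 h after dosing. Read-out by RT-PCR with fluorescent primer extension and capillary electrophoresis; gain or loss of signal fitted relative to DMSO.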

[3] = ATG_TGFb_CIS: Attagene CIS-FACTORIAL HepG2 Assay for human Transforming Growth Factor (TGF) (AID 2282967); details: HepG2 Attagene CIS TGFb reporter, mRNA transcription; actives raise or lower the signal
Outline: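 HepG2 cells transiently transfected with cis-promoter-driven multiplexed reporter units; 24 h compound exposure. Reporter mRNA measured by RT-PCR, 6-FAM labeling, HpaI digestion and capillary electrophoresis; bidirectional fit versus DMSO baseline.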

[4] = ATG_VDRE_CIS: Attagene CIS-FACTORIAL HepG2 Assay for human Vitamin D Receptor Element (VDRE) (AID 2282968); details: HepG2 VDRE cis-reporter transcription, actives raise or lower the signal
Outline: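 Transfected HepG2 reporter cells, chemical treatment 24 h. RNA isolated, cDNA amplified with reporter-specific primers, products analysed by capillary electrophoresis. Endpoint fitted in both directions versus DMSO.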

[5] = target: X-box-binding protein 1 (Homo sapiens) (UniProt P17861); assay: ATG_Xbp1_CIS: Attagene CIS-FACTORIAL HepG2 Assay for human X-box Binding Protein 1 (XBP1) (AID 2282972); details: HepG2 XBP1 cis-element reporter, Attagene multiplex; actives raise or lower the signal
Chain of X-box-binding protein 1 (Homo sapiens) (P17861 whole entry, looked up, the tested form may be a part): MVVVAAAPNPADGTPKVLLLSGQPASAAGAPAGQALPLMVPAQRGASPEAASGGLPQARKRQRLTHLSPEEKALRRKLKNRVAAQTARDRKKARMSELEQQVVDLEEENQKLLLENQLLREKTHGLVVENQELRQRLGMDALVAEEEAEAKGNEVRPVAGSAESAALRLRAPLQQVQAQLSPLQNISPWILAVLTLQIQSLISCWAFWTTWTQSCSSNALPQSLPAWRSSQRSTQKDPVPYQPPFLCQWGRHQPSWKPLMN
Outline: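 Read-out: fluorescent reporter mRNA fragments resolved by capillary electrophoresis after RT-PCR. Human HepG2 liver cells carried transfected cis-promoter reporter units and were exposed to chemicals for 24 hours. Gain or loss of signal fitted relative to DMSO baseline.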

[6] = ATG_M_19_TRANS: Attagene TRANS-FACTORIAL HepG2 Assay for M19 Transcription Factor (Internal Marker) (AID 2282974; active means hit-call score of the fitted dose curve at least 0.9, where 1 is the maximum); details: HepG2 Attagene TRANS-FACTORIAL M19 internal marker reporter
Outline: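 Cells: human HepG2, transiently transfected with multiplexed reporter transcription units. Exposure: 24 h. Detection: RT-PCR of reporter mRNA with capillary electrophoresis. Analysis: gain-of-signal vs DMSO.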

[7] = target: Estrogen receptor (Homo sapiens) (UniProt P03372); assay: ATG_ERa_TRANS: Attagene TRANS-FACTORIAL HepG2 Assay for human Estrogen Receptor alpha (ERa) (AID 2282970; active means hit-call score of the fitted dose curve at least 0.9, where 1 is the maximum); details: HepG2 Attagene TRANS ERa GAL4 reporter, mRNA
Chain of Estrogen receptor (Homo sapiens) (P03372 whole entry, looked up, the tested form may be a part): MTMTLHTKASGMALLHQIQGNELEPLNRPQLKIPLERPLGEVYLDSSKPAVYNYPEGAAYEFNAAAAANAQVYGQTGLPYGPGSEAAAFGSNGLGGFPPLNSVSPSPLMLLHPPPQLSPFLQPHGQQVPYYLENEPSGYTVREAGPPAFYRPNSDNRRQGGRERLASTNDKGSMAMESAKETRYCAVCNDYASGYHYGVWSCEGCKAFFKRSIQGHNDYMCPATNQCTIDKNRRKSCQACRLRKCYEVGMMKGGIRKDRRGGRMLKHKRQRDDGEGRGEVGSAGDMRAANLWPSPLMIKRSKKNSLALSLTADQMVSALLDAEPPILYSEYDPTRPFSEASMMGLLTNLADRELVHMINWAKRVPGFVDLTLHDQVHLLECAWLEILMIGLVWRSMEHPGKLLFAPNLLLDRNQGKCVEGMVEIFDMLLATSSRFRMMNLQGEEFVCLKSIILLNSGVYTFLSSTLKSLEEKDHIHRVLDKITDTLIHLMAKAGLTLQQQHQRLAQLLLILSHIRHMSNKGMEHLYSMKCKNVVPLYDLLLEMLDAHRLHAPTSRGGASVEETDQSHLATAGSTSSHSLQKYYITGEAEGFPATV
Outline: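 Reporter transcripts were measured 24 h after dosing by RT-PCR with fluorescent primer extension and capillary electrophoresis. The system is transiently transfected HepG2 expressing exogenous NR-Gal4 chimeras driving GAL4-UAS reporters; DMSO is the baseline.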

[8] = ATG_GAL4_TRANS: Attagene TRANS-FACTORIAL HepG2 Assay for GAL4 (Internal Marker) (AID 2282976; active means hit-call score of the fitted dose curve at least 0.9, where 1 is the maximum); details: HepG2 Attagene TRANS GAL4 internal marker reporter
Outline: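 In transfected human HepG2 liver cells dosed 24 h, GAL4 reporter mRNA serves as a baseline marker. Detection by RT-PCR with fluorescent capillary electrophoresis, activity fitted upward relative to DMSO.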

[9] = target: Nuclear receptor subfamily 1 group I member 3 (Homo sapiens) (UniProt Q14994); assay: ATG_CAR_TRANS: Attagene TRANS-FACTORIAL HepG2 Assay for human Constitutive Androstane Receptor (CAR) (AID 2282969; active means hit-call score of the fitted dose curve at least 0.9, where 1 is the maximum;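 further: activators raise reporter mRNA above DMSO so AC50 marks induction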); details: HepG2 Attagene TRANS-FACTORIAL CAR reporter
Chain of Nuclear receptor subfamily 1 group I member 3 (Homo sapiens) (Q14994 whole entry, looked up, the tested form may be a part): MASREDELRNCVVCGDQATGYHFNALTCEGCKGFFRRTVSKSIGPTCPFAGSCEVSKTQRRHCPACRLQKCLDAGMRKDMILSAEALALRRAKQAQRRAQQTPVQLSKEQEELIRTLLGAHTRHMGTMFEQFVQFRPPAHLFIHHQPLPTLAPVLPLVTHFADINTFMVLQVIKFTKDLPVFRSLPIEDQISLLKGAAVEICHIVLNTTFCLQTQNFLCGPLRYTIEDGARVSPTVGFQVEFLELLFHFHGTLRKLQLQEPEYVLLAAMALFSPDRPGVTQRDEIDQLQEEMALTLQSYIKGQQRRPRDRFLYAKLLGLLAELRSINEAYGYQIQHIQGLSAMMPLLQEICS
Outline: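 Steps: transient transfection of HepG2 with multiple GAL4-UAS reporter units; 24 h compound incubation; RNA isolation, RT-PCR, 6-FAM primer extension, HpaI digest; capillary electrophoresis. Gain-of-signal relative to DMSO negative control.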

[10] = target: Estrogen-related receptor gamma (Homo sapiens) (UniProt P62508); assay: ATG_ERRg_TRANS: Attagene TRANS-FACTORIAL HepG2 Assay for human Estrogen-Related Receptor gamma (ERRg) (AID 2282977; active means hit-call score of the fitted dose curve at least 0.9, where 1 is the maximum;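 further: hits increase reporter signal over DMSO so potencies reflect activators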); details: HepG2 Attagene TRANS reporter, ERRg transactivation
Chain of Estrogen-related receptor gamma (Homo sapiens) (P62508 whole entry, looked up, the tested form may be a part): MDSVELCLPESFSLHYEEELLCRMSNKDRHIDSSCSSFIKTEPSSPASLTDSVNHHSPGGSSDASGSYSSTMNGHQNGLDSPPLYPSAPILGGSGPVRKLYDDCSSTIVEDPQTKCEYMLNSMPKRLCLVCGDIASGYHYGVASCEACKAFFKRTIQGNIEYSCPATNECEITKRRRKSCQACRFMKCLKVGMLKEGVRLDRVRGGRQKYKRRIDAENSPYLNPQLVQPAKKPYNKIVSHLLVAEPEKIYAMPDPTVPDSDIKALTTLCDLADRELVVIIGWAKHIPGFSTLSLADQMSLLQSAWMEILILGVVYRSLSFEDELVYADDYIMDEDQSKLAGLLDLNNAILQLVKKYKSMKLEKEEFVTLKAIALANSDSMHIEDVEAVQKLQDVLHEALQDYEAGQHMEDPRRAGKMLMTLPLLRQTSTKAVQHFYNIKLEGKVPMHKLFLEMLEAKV
Outline: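 Readout: fluorescent reporter-mRNA fragments resolved by capillary electrophoresis after RT-PCR and HpaI cut. Cells: transiently transfected HepG2 carrying GAL4-UAS reporters driven by exogenous NR-Gal4 chimeras, dosed 24 h. Activity fitted upward relative to DMSO baseline.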

Measured: AC50

CC1=C(/C=C/C(C)=C/C=C/C(C)=C/C(=O)O)C(C)(C)CCC1
active: [1] 23.7 µM and 102 µM | [4] 6.62 µM and 11.9 µM | [5] 44.3 µM and 8.86 µM
inactive: [2] | [3] | [6]

OC1CCCCC1
not listed: [6] | [9] | [10]
inactive: all other assays above

OC1CCC(C2CCCCC2)CC1 (stereo not drawn)
not listed: [7] | [9] | [10]
inactive: all other assays above

Cc1oc(-c2ccccc2)nc1CCOc1ccc(C[C@H](Nc2ccccc2C(=O)c2ccccc2)C(=O)O)cc1
active: [4] 16.6 µM
not listed: [6] | [9] | [10]
inactive: all other assays above

CC(C)CCCCCCOC(=O)CCCCC(=O)OCCCCCCC(C)C
not listed: [7] | [9] | [10]
inactive: all other assays above

Cc1cc(CCN2CCN(c3nsc4ccccc34)CC2)cc2c1NC(=O)CC2(C)C
active: [4] 4.92 µM | [5] 11 µM
not listed: [6] | [8]
inactive: all other assays above

CC(C)(C)c1cccc(C(C)(C)C)c1O
active: [1] 173 µM | [7] 61.4 µM | [5] 144 µM
inactive: [2] | [3] | [9] | [8]

COCC(C)OCC(C)O (stereo not drawn)
inactive: [1] | [2] | [3] | [4] | [5] | [6]

CC(=O)NC1(c2cccc(F)c2)CCN(CC[C@@]2(c3ccc(Cl)c(Cl)c3)CN(c3ccccc3)C(=O)CO2)CC1
inactive: [2] | [3] | [6] | [8]
active: [1] 8.64 µM | [4] 39.8 µM | [5] 25.7 µM

CCCCCCCCC(=O)O
inactive: [1] | [2] | [3] | [7] | [5] | [6]

O=C(/C=C/c1ccc(O)cc1)CC(=O)/C=C/c1ccc(O)cc1
active: [4] 5.76 µM
not listed: [6] | [8]
inactive: all other assays above

NC(=O)N1C(=O)C(C(=O)c2cc(Cl)cs2)c2cc(F)c(Cl)cc21 (stereo not drawn)
active: [4] 9.88 µM | [5] 14.1 µM
not listed: [8] | [9]
inactive: all other assays above

Cc1cc(C)c(O)c(C)c1
active: [7] 100 µM
not listed: [4] | [8] | [10]
inactive: all other assays above

CCCCC(CC)COC(=O)CCCCC(=O)OCC(CC)CCCC (stereo not drawn)
not listed: [8] | [9] | [10]
inactive: all other assays above

CC(C)(C)c1ccc(O)c(C(C)(C)C)c1
active: [9] 4.79 µM
not listed: [6] | [8]
inactive: all other assays above

Oc1cccc(O)c1
not listed: [9]
inactive: all other assays above

N#C[C@@H]1CC(F)(F)CN1C(=O)CNC1CC2CCC(C1)N2c1ncccn1 (stereo partly drawn)
not listed: [4] | [9]
inactive: all other assays above

CCCCC(CC)COC(=O)CCCCC(=O)OCc1ccccc1 (stereo not drawn)
inactive: [1] | [2] | [3] | [4] | [7] | [5]

CCCCCCCCCCCCN1CCCC1=O
not listed: [8] | [9] | [10]
inactive: all other assays above

CCN(CC)CCNc1ccc(CNC=O)c2sc3ccc(OC)cc3c(=O)c12
inactive: [1] | [2] | [3]
active: [4] 0.689 µM | [7] 1.05 µM | [5] 0.766 µM | [8] 3.36 µM

COCC(C)O (stereo not drawn)
not listed: [8] | [9]
inactive: all other assays above

CCCOc1sc(C(=O)N2CCC(c3cc(CN)ccc3F)CC2)c(C)c1Br
not listed: [8] | [9] | [10]
inactive: all other assays above

CC(C)(C)CC(C)(C)c1ccc(O)c(-n2nc3ccccc3n2)c1
active: [4] 6.7 µM | [7] 26.8 µM
inactive: [1] | [2] | [3] | [5]

COC(=O)CCCCC(=O)OC
not listed: [6] | [9] | [10]
inactive: all other assays above

Oc1cc2ccccc2c2ccccc12
not listed: [9] | [10]
inactive: all other assays above

NC(=O)N(O)[C@@H]1C=C[C@H](Oc2cccc(Oc3ccc(F)cc3)c2)C1
active: [1] 33 µM | [4] 26 µM | [7] 11.2 µM
not listed: [8] | [9]
inactive: all other assays above

O=C(OCCOCCOC(=O)c1ccccc1)c1ccccc1
inactive: [1] | [2] | [3] | [4] | [5] | [6]

CN(C)C=O
not listed: [4] | [9]
inactive: all other assays above

CCc1nn(C2CCCCC2)c2cc(C3(C#N)CCC(C(=O)O)CC3)ccc12 (stereo not drawn)
active: [1] 52.3 µM | [4] 48.7 µM
inactive: [2] | [3] | [7] | [5] | [10]

CCCCCCCCCCCCCC[N+](C)(C)C
inactive: [2] | [3] | [4] | [7] | [5] | [6] | [8] | [10]
active: [1] 17.2 µM and 7.58 µM | [5] 6.33 µM

CC(O)CO (stereo not drawn)
not listed: [6] | [9]
inactive: all other assays above

COc1ccc([N+](=O)[O-])cc1N
not listed: [9] | [10]
inactive: all other assays above

c1ccc2c(c1)Cc1ccccc1-2
active: [7] 35.4 µM
not listed: [6] | [9] | [10]
inactive: all other assays above

O=[N+]([O-])c1ccc(O)cc1
not listed: [6] | [9] | [10]
inactive: all other assays above

CC(=O)CC(C)(C)O
active: [7] 26.5 µM
not listed: [9]
inactive: all other assays above

C#C[C@]1(O)CC[C@H]2[C@@H]3CCC4=CC(=O)CC[C@@H]4[C@H]3CC[C@@]21C
inactive: [1] | [2] | [3] | [9] | [5] | [6]
